The supplement of paper PMC11732987, “Enantioselective OTUD7B fragment discovery through chemoproteomics screening and high-throughput optimisation” (Communications Chemistry, 2025)

Biological target: COPS5 (UniProt Q92905)
Test: log2 ratio of Biotin-Ahx-Ub-VS probe labelling (fragment/DMSO); higher = less target engagement (more negative = stronger competition), active = hit call of the paper (q ≤ 0.05, log2 ratio ≤ -1)
Details: compound concentration: 200 uM; treatment time: 3 h
Procedure: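 Competitive ABPP in HEK293T cell lysate. Lysates were treated with each chloroacetamide fragment at 200 µM for 3 h, then with Biotin-Ahx-Ub-VS (0.5 µM, 1 h), NeutrAvidin-enriched and analysed by diaPASEF LC-MS/MS. Protein LFQ was median-normalised; average log2 ratio is fragment/DMSO from an unpaired t-test (n=3 treated, n=44 DMSO). Hits: q ≤ 0.05, log2 ratio ≤ -1, unique peptides ≥ 2.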

Sequence of COPS5 (Q92905 whole entry, looked up, the tested form may be a part): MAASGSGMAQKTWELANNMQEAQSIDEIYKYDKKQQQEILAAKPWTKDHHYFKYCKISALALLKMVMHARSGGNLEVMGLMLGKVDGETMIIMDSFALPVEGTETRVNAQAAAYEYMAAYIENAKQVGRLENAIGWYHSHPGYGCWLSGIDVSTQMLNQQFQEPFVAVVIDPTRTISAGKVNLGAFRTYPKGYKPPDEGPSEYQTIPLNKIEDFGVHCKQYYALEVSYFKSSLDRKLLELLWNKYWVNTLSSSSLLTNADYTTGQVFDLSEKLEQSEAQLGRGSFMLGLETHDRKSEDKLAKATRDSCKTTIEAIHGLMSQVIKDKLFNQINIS

log2 ratio of Biotin-Ahx-Ub-VS probe labelling, inactive:
O=C(CCl)N1CCC[C@@H]1c1ccon1 -0.115
O=C(CCl)N1CCC(c2nc3ccccc3o2)CC1 -0.0083
Cl.O=C(CCl)NCCc1ncc(F)cc1F 0.213
O=C(CCl)N1CCc2[nH]c3ccccc3c2C1 -0.0163
C[C@H]1CN(C(=O)CCl)CCN1C(=O)c1cnn(C)c1.Cl -0.0598
Cc1ccc(C)c(Oc2ccc(CNC(=O)CCl)cn2)c1.Cl -0.0158
CS(=O)(=O)c1ccc(NC(=O)CCl)cc1 0.0438
O=C(CCl)NC1CCC(C(F)(F)F)CC1 (stereo not given) -0.114
CN(Cc1nc2ccccc2[nH]1)C(=O)CCl.Cl -0.0146
CN(C)C(=O)c1ccc(CNC(=O)CCl)cc1 0.0838
Cl.Cn1nccc1C(NC(=O)CCl)c1ccccc1 (stereo not given) 0.313
COc1cc(Cl)c(C)cc1NC(=O)CCl -0.0677
O=C(CCl)N1CCN(C(=O)N2CCCCC2)CC1 -0.16
N#Cc1cnn(-c2ccccc2)c1NC(=O)CCl -0.123
O=C(CCl)N(Cc1ccsc1)C1CC1 0.054
CC(O)CC1CCN(C(=O)CCl)CC1 (stereo not given) -0.25
O=C(CCl)NCc1ccc(N2CCOCC2)c(F)c1 -0.0355
CC(NC(=O)CCl)c1ccc2[nH]ncc2c1 (stereo not given) -0.00941
O=C(CCl)NC1(c2ccc3c(c2)OCCO3)CCCC1 -0.172
CC(c1ccccc1)N(C)C(=O)CCl (stereo not given) 0.082
O=C(CCl)N1CCC(c2noc3cc(F)ccc23)CC1 0.00234
O=C(CCl)Nc1ccc(Cl)c(F)c1 0.155
Cc1ccccc1OCC(=O)N1CCN(C(=O)CCl)CC1 0.104
CCC(NC(=O)CCl)c1ccc(Cl)cc1 (stereo not given) 0.193
COc1ccc(Cl)cc1NC(=O)CCl -0.0284
Cc1ccc(-c2nnc(C)[nH]2)c(NC(=O)CCl)c1 0.151
C#Cc1cccc(NC(=O)CCl)c1 -0.274
Cc1cc(C(=O)NC2CCN(C(=O)CCl)CC2)no1 0.0469
O=C(CCl)N1CCOCCC1c1ccccc1 (stereo not given) -0.0175
O=C(CCl)N1CCC(C(=O)N2CCCCCC2)CC1 -0.0587
O=C(CCl)Nc1ccc(N2CCCC2=O)cc1 0.31
NS(=O)(=O)c1ccc(Cl)c(NC(=O)CCl)c1 0.226
Cc1ccn2cc(CNC(=O)CCl)nc2c1.Cl 0.326
Cc1cc(C2CCCN2C(=O)CCl)nn1C.Cl (stereo not given) 0.0127
CC1(NC(=O)CCl)CCS(=O)(=O)C1 (stereo not given) 0.0148
CC(NC(=O)CCl)c1cccc2ccccc12 (stereo not given) 0.127
Cc1noc(N2CCN(C(=O)CCl)CC2)n1.Cl -0.17
Cc1ccc(N(CCC#N)C(=O)CCl)cc1C 0.127
Cl.O=C(CCl)NCCN1CCc2ccccc21 0.365
O=C(CCl)N1CC=C(c2c[nH]c3ccccc23)CC1 -0.0638
